This passage reports Potency results from PubChem BioAssay (Tox21).

Experiment [1] can be described thus: Nuclear factor erythroid 2-related factor 2/antioxidant responsive element (Nrf2/ARE) small molecule agonists: luciferase reporter gene qHTS assay in human keratinocytes (AID 1919969; further: nearly all actives have a fitted effect of over 35% in size; further: potency means the concentration at half of the fitted maximal effect). (In general: A reporter such as luciferase makes a cellular process visible.)
Experiment [2] concerns the target Gonadotropin-releasing hormone receptor (Homo sapiens) (UniProt P30968). The experiment can be described thus: Human gonadotropin-releasing hormone receptor (GnRHR) small molecule agonists, calcium flux assay in GnRHR-HEK293 cells (AID 1920063). Further: nearly all actives have a fitted effect of over 35% in size. An outline of the steps: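 Compounds dissolved in DMSO are pin-transferred onto dye-loaded GnRHR-HEK293 cells, which were seeded 18 h before at 37 C/5% CO2. Calcium signal is read as fluorescence intensity at 1 s intervals for 3 min.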
(A change in cytosolic calcium serves as a functional read-out for many receptors and channels.)

For experiment [3], the target named is KiSS-1 receptor (Homo sapiens) (UniProt Q969F8). The experiment can be described thus: Human kisspeptin (KISS1R) small molecule agonists, calcium flux assay in KISS1R-HEK293 cells (AID 1920064; active means well fitted activation curve with a large enough effect in the repeat runs). The procedure, abridged: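 Cell line: HEK293, stable human KISS1R. Dye loading 1 h at 37 C after 18 h culture. Read: kinetic fluorescence, 480/540 nm, 3 min at 1 s intervals.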

Experiment [4] is described as follows: G protein-coupled receptor (GPCR) small molecule agonists, calcium flux assay: HEK293 wild type cell line counter screen (AID 1920065). An outline of the steps:
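Tox21 10K compounds, 15 concentrations each in triplicate, pin-transferred in DMSO onto dye-loaded cells; kinetic read at 480/540 nm for 3 min, 1 s intervals.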

A short description of experiment [5]: p53 small molecule agonists, cell-based qHTS assay with rat liver microsomes: qHTS cell viability counter screen (AID 1963580). Further: nearly all actives have a fitted effect of over 45% in size. Further: potency means the concentration at half of the fitted maximal effect. An outline of the steps: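 After the beta-lactamase ratio was read, CellTiter-Glo was added to the same wells and luminescence measured at 30 min; cells had been treated 16 h at 37 C with compounds, rat liver microsomes and NADPH (0.5 mg/mL final each).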

Experiment [6] in a line: p53 small molecule agonists, cell-based qHTS assay: qHTS cell viability counter screen (AID 1963581). Further: nearly all actives have a fitted effect of over 45% in size. An outline of the steps: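 ATP content measured by luminescence in HCT-116 p53RE-bla cells treated 16 h at 37 C, same wells as the reporter screen.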
(In general: In qHTS, concentration-response curves come from the screen itself.)

A short description of experiment [7]: p53 small molecule agonists, cell-based qHTS assay (AID 1963582; active means well fitted activation curve with a large enough effect in the signal ratio in the repeat runs, not every such curve was filed as active; the % refers to the signal ratio; further: potency means the concentration at half of the fitted maximal effect). The procedure, abridged:
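16 h compound exposure (37 C) of p53 response element–bla cells, preceded by 5 h recovery at 37 C/5% CO2; read-out via LiveBLAzer B/G FRET substrate, 2 h RT, fluorescence intensity.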

The target in experiment [8] is 5-hydroxytryptamine receptor 2A (Homo sapiens) (UniProt P28223). Kind of experiment: 5-hydroxytryptamine receptor 2A (HTR2A) small molecule antagonists, cell-based qHTS assay (AID 1963586). Further: nearly all actives have a fitted effect of over 45% in size. Further: potency means the concentration at half of the fitted maximal effect. The procedure, abridged: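 CHO cells stably expressing human HTR2A were plated for 18 h at 37 C, then loaded with calcium dye for 1 h. Compounds were preincubated 5 min at room temperature before DOI (4 nM solution) was added. Kinetic fluorescence was read for 3 min.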

For experiment [9] the target is unchanged. Kind of experiment: 5-hydroxytryptamine receptor 2A (HTR2A) small molecule agonists, cell-based qHTS assay (AID 1963587). Further: nearly all actives have a fitted effect of over 30% in size. An outline of the steps:
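CHO cells stably expressing human HTR2A, plated 18 h, loaded with calcium dye 1 h at 37 C. Agonist mode: compounds added and intracellular calcium fluorescence recorded kinetically for 2 min at 1 sec intervals.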

Experiment [10] has as its target Muscarinic acetylcholine receptor M1 (Homo sapiens) (UniProt P11229). Kind of experiment: Cholinergic receptor muscarinic 1 (CHRM1) small molecule agonists, cell-based qHTS assay (AID 1963589). Further: nearly all actives have a fitted effect of over 35% in size. An outline of the steps: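 Homogeneous fluorescence calcium flux, agonist mode. Human M1-expressing CHO cells; compound dosed at 15 concentrations, three independent runs; signal sampled every 1 sec.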

The nature of experiment [11]: cAMP Responsive Elements (CRE) small molecule agonists, cell-based qHTS assay (AID 1963590). An outline of the steps: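 HEK 293T cells stably bearing CRE-bla were plated at 2,000 cells per well and rested 18 h. Compounds, positive controls or DMSO were added for 3 h at 37 C. LiveBLAzer B/G substrate was then loaded for 2 h at room temperature.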
Experiment [12] in a line: cAMP Responsive Elements (CRE) small molecule antagonists, cell-based qHTS assay (AID 1963591; active means well fitted inhibition curve with a large enough effect in the signal ratio in the repeat runs, not every such curve was filed as active; the % refers to the signal ratio). The procedure, abridged:
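First, CRE-bla HEK293T cells settled 18 h at 37 C. Next, compound and 0.25 uM final NKH477 were applied for 3 h. Last, LiveBLAzer B/G substrate was loaded for 2 h at room temperature.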

Experiment [13] addresses Beta-2 adrenergic receptor (Homo sapiens) (UniProt P07550). The experiment can be described thus: Adrenergic beta2 receptor (ADRB2) small molecule antagonists, cell-based qHTS assay (AID 1963592). Further: series mostly up to about 92 µM; nearly all actives have a fitted effect of over 50% in size. An outline of the steps: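 Assay format: CHO-ADRB2 cells, 18-20hr seeding at 37C/5% CO2, then compound plus 1nM isoproterenol agonist mix for 0.5hr RT. Homogeneous time-resolved fluorescence cAMP detection after 1hr, expressed as 665/615 nm ratio.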

Experiment [14] concerns the target D(2) dopamine receptor (Homo sapiens) (UniProt P14416). The experiment can be described thus: Dopamine D2 receptor (DRD2) small molecule antagonists, cell-based qHTS assay (AID 1963595; active means well fitted inhibition curve with a large enough effect in the signal ratio in the repeat runs, with a control signal flat; the % refers to the signal ratio). An outline of the steps: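 Antagonist mode in DRD2-HEK293 cells: after compound addition with 0.1 mM Ro20-1724, cells received quinpirole (12 nM) and NKH477 (200 nM) for 30 min at room temperature; HTRF cAMP read after 1 h detection.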

Experiment [15] has the same target. Kind of experiment: Dopamine D2 receptor (DRD2) small molecule agonists, cell-based qHTS assay (AID 1963594). Further: nearly all actives have a fitted effect of over 35% in size. The procedure, abridged: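 HEK293 cells stably expressing human DRD2, pre-treated with PDE inhibitor Ro20-1724 (0.1 mM final) and compound 10 min at room temperature, then stimulated with NKH477 (200nM […]) for 30 min. cAMP read by HTRF (665/620 nm).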

The nature of experiment [16]: p53 small molecule agonists, cell-based qHTS assay with human liver microsomes (AID 1963577). The procedure, abridged:
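Cells carrying a p53-responsive bla reporter were rested 5 h (37 C, 5% CO2) before compound transfer. Human liver microsomes plus NADPH, 0.5 mg/mL final apiece, supplied metabolism during the 16 h 37 C exposure.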

Experiment [17] can be described thus: p53 small molecule agonists, cell-based qHTS assay with human liver microsomes: qHTS cell viability counter screen (AID 1963579). Further: nearly all actives have a fitted effect of over 45% in size. The procedure, abridged:
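Seed p53RE-bla cells at 4,000 per well; incubate 5 h at 37 C; add compound, human liver microsomes and NADPH; incubate 16 h at 37 C; add CellTiter-Glo; after 30 min at room temperature, read luminescence.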

The target in experiment [18] is Muscarinic acetylcholine receptor M1 (Homo sapiens) (UniProt P11229). The experiment can be described thus: Cholinergic receptor muscarinic 1 (CHRM1) small molecule antagonists, cell-based qHTS assay (AID 1963588). Further: nearly all actives have a fitted effect of over 40% in size. The procedure, abridged:
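Compounds were tested at 15 concentrations in three independent runs. Dye-loaded CHRM1-CHO cells were exposed 5 min at room temperature before stimulation by acetylcholine added at 50nM. Intracellular calcium was read kinetically on FDSS for 3 min.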

Experiment [19] concerns the target Beta-2 adrenergic receptor (Homo sapiens) (UniProt P07550). The experiment can be described thus: Adrenergic beta2 receptor (ADRB2) small molecule agonists, cell-based qHTS assay (AID 1963593).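 Further: CHO cells stably overexpressing human ADRB2.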 An outline of the steps: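 CHO cells stably over-expressing ADRB2 were plated overnight at 37C, then dosed with compounds plus a stimulation mix containing 100uM IBMX and 25uM Ro-20-1724 for 0.5hr at room temperature. cAMP was measured by HTRF competition, 1hr.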

The nature of experiment [20]: p53 small molecule agonists, cell-based qHTS assay with rat liver microsomes (AID 1963578). An outline of the steps:
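Fluorescence from a beta-lactamase reporter under a p53 response element was measured after cells had been incubated 16 h at 37 C with test compound and rat liver microsomes plus NADPH (0.5 mg/mL final each).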

Where “and” joins values, the source holds several entries; their conditions need not be identical. Identical values can stand only once. Inconclusive results are not listed. Calls of active or inactive are those of the source. Unless noted, the call rests on the fitted dose curve.

Sequence of Gonadotropin-releasing hormone receptor (Homo sapiens) (P30968 whole entry, looked up): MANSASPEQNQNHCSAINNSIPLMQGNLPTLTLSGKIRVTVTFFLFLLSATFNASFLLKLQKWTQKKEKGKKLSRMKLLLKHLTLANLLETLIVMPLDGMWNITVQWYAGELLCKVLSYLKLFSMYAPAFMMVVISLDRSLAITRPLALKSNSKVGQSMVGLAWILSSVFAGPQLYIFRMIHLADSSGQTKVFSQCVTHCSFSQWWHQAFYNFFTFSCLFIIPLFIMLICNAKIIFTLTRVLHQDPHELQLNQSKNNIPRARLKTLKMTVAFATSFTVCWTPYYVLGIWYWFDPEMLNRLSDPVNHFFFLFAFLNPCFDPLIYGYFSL
Sequence of 5-hydroxytryptamine receptor 2A (Homo sapiens) (P28223 whole entry, looked up): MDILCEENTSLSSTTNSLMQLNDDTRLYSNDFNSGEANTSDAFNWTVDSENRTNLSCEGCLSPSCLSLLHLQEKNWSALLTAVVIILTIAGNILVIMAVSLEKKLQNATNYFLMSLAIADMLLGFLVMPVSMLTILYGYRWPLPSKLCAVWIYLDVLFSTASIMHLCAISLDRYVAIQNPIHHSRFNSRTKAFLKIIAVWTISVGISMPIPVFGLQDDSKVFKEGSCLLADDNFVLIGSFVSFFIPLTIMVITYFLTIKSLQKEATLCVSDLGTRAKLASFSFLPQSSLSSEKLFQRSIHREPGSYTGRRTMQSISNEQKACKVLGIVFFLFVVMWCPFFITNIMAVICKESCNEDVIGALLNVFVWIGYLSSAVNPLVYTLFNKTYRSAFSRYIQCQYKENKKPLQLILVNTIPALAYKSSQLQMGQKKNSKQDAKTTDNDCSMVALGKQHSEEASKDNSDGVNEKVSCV
Sequence of Beta-2 adrenergic receptor (Homo sapiens) (P07550 whole entry, looked up): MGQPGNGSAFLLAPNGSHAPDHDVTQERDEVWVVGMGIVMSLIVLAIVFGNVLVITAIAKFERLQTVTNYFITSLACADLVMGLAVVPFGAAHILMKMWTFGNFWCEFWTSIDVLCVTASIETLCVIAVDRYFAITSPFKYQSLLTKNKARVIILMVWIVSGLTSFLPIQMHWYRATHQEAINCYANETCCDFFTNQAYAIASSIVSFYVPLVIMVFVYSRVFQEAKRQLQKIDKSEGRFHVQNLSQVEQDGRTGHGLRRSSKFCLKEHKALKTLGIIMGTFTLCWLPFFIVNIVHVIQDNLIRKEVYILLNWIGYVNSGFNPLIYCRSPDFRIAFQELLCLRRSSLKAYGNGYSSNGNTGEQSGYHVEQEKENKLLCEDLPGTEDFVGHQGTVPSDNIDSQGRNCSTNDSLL
Sequence of D(2) dopamine receptor (Homo sapiens) (P14416 whole entry, looked up): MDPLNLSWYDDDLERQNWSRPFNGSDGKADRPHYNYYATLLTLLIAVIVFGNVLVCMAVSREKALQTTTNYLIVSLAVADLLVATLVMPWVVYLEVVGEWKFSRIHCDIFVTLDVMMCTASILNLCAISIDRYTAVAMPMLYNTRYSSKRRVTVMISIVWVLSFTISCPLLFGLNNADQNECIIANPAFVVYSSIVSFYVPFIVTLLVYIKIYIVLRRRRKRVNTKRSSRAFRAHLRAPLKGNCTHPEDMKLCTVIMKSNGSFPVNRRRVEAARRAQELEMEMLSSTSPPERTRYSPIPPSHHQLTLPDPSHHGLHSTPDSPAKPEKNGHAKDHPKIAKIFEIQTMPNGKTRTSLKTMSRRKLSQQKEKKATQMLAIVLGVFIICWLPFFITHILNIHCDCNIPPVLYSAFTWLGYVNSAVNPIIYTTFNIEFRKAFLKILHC
Sequence of Muscarinic acetylcholine receptor M1 (Homo sapiens) (P11229 whole entry, looked up): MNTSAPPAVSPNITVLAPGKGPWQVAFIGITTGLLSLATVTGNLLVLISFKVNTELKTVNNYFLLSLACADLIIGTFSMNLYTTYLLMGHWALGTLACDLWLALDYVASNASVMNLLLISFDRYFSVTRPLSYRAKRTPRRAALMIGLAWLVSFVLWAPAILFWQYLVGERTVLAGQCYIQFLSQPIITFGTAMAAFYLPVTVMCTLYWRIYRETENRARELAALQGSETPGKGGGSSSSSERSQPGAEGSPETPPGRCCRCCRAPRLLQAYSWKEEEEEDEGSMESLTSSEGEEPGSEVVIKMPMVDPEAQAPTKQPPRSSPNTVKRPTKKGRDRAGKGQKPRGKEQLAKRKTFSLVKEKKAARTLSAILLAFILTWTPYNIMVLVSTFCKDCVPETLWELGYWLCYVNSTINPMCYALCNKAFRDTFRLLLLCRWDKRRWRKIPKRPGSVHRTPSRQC
Sequence of KiSS-1 receptor (Homo sapiens) (Q969F8 whole entry, looked up): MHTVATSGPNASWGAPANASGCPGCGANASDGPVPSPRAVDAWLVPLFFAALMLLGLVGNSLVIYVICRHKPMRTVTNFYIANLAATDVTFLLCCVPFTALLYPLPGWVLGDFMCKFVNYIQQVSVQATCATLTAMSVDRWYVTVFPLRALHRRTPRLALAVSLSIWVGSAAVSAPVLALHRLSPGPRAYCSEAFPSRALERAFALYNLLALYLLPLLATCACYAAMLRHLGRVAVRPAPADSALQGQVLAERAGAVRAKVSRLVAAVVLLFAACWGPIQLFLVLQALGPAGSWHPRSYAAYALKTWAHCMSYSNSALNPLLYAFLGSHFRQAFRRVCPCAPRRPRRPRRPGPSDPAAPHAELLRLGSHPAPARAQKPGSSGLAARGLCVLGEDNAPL

For `COC(=O)C1=C(C)NC(C)=C(C(=O)OCC(C)=O)C1c1ccccc1[N+](=O)[O-]` (stereo unspecified), the Potency result in experiment [1], in experiment [2], in experiment [3], in [4], in [5] and in experiment [6] was “inactive” throughout. Moreover, the Potency entry in experiment [7], in experiment [8], in experiment [9], in experiment [10], in experiment [11] and in experiment [12] was “inactive” throughout. In addition, the Potency result in experiment [13] and in [14] was “inactive” throughout.

Take `C=CC(C)(C)CC(=O)OC`: the Potency result in experiment [1], in experiment [2], in [3], in experiment [4], in experiment [5] and in [8] was “inactive” in each case. Moreover, the Potency entry in experiment [10], in [11], in [13], in experiment [15] and in [14] was “inactive” each time.

Turning to `CN(C)c1ccc(SC#N)cc1`, in experiment [1], the Potency is 24.3 µM (active). The Potency entry in experiment [2], in experiment [3], in experiment [16], in [17], in experiment [5] and in [6] was “inactive” throughout. For the same compound, the Potency entry in experiment [7], in experiment [8], in experiment [9], in experiment [18], in experiment [10] and in experiment [11] was “inactive” each time. Further, the Potency result in experiment [12], in experiment [13], in experiment [19], in [15] and in experiment [14] was “inactive” throughout.

Turning to `COc1ccc(-c2nc3ccc(C4=NNC(=O)CC4C)cc3[nH]2)cc1` (stereo unspecified), the Potency result in experiment [1], in experiment [2], in [3], in [4], in experiment [9] and in experiment [18] was “inactive” each time. Moreover, the Potency result in experiment [10], in experiment [13], in experiment [19] and in [14] was “inactive” in each case. Further, in [8], the Potency is 0.23 µM (active).

As for `NC(=O)c1ccccc1C(N)=O`, the Potency was 68.9 µM (active) in [1] and 45.9 µM (active) in experiment [7]. Moreover, the Potency entry in experiment [2], in [3], in experiment [16], in experiment [20], in experiment [17] and in experiment [5] was “inactive” each time. The Potency result in experiment [8], in [9], in experiment [18], in experiment [11], in [12] and in [13] was “inactive” each time. The Potency entry in [15] and in experiment [14] was “inactive” throughout.

As to `O=C(NS(=O)(=O)/C=C/c1cccs1)c1ccc(F)cc1Br`, in experiment [1], the Potency was 27.3 µM (active). Moreover, the Potency result in experiment [2], in experiment [3], in experiment [4], in experiment [5], in experiment [6] and in [9] was “inactive” throughout. For the same compound, the Potency result in [18], in experiment [10], in experiment [11], in experiment [13], in experiment [15] and in experiment [14] was “inactive” each time.

Consider `Oc1c(I)cc(Cl)c2cccnc12`, for which the Potency is 2.16 µM (active) and 3.35 µM (active) in experiment [1]; 14.1 µM (active) in experiment [5]. In addition, the Potency entry in experiment [2], in [3], in [16], in experiment [20], in [17] and in experiment [6] was “inactive” throughout. Also, the Potency result in experiment [7], in [8], in experiment [9], in experiment [18], in experiment [10] and in experiment [11] was “inactive” in each case. Also, the Potency result in experiment [12], in [13], in [15] and in experiment [14] was “inactive” in each case.
